Source: PubChem BioAssay AID624377 (The Scripps Research Institute Molecular Screening Center, 2012)
Out of some 360,000 compounds screened, about 680 (0.19%) were called active. The sample holds actives, similar compounds and a random draw of the others, so the mix is not that of the screen. Rule as the data show it: active = inhibition above about 25%; inactive = the rest.

target: Arf-GAP with SH3 domain, ANK repeat and PH domain-containing protein 1 (Homo sapiens) (UniProt Q9ULH1); assay: inhibitors of human ASAP1 ArfGAP activity, primary screen, biochemical, fluorescence polarization (AID 624377); settings: ASAP1-stimulated ARF1 GTP hydrolysis, GDP FP detection; at 16.5 µM; stronger effect = higher value;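 also: 0% = vehicle with enzyme and substrate and 100% = no enzyme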
Sequence (Q9ULH1 325-724 limits assumed): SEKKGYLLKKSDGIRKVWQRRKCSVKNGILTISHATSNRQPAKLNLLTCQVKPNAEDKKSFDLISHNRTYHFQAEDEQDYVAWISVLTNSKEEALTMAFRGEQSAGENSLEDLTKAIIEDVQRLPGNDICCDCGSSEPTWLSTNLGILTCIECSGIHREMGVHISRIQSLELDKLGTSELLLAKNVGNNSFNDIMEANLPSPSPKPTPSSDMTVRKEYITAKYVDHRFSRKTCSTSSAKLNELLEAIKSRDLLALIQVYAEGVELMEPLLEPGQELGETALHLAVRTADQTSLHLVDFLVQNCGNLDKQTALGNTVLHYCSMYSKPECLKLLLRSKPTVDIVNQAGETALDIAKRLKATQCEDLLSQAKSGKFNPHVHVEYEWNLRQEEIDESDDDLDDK

SMILES	inhibition
CC(=O)Nc1cccc(-c2cc(NC(C)=O)c3ncc(-c4ccccc4)n3c2)c1	-3.7% (inactive)
CCCc1ccc(OCc2ccc(C(=O)N/N=C/c3cccc([N+](=O)[O-])c3)o2)c(OC)c1	-0.67% (inactive)
COC(=O)C1=C(C)N(Cc2ccccc2C(F)(F)F)C(=NCC2CC2)NC1c1cccc(Cl)c1 (stereo not drawn)	17.5% (inactive)
OC(CCl)CCl	12.1% (inactive)
COCc1cc(N2CCN(C(=O)OC(C)(C)C)C[C@@H]2C)ccc1N1CCN(Cc2ccccc2)[C@H](C)C1	-0.13% (inactive)
Cc1cc(OC(=O)NCCc2ccc(F)cc2)ccc1F	-5.01% (inactive)
COC(=O)[C@]12C[C@H](CC(=O)NCCC(C)C)C(=O)N(CCc3ccc(OC)c(OC)c3)C1=C[C@H](C(C)(C)C)O[C@@H]2C	10.4% (inactive)
Cc1ccc(C(=O)Nc2c(-c3ccccc3)[nH][nH]c2=O)cc1	-5.65% (inactive)
COC(=O)[C@]12C[C@H](CC(=O)NCCCCc3ccccc3)C(=O)N(Cc3ccc4c(c3)OCO4)C1=C[C@H](C(C)(C)C)O[C@@H]2C	-6.7% (inactive)
COC(=O)[C@]12C[C@H](CC(=O)N3CCN(C(=O)C4CC4)CC3)C(=O)N(Cc3ccc4c(c3)OCO4)C1=C[C@H](C(C)(C)C)O[C@@H]2C	-0.19% (inactive)
CC(=O)c1cccc(-c2cnc3c(NC=O)cc(-c4ccc(N5CCN(C)CC5)cc4)cn23)c1	39.8% (active)
O=S(=O)(NCc1ccccc1)c1ccc(S(=O)(=O)N2CCCC2)cc1	16.8% (inactive)
CN[C@H]1C[C@H]2c3[nH]c4c(-c5ccccc5)cccc4c3CCN2C(=O)[C@H]1[C@H](C)O	-4.1% (inactive)
COC(=O)C1=C(C)N(Cc2cccc(C(F)(F)F)c2)C(=NCc2ccccc2)NC1c1ccccc1C(F)(F)F (stereo not drawn)	11.8% (inactive)
COC(=O)C1=C(C)NC(=O)/C1=C/c1ccc(CNS(=O)(=O)c2ccc(C)cc2)o1	-2.9% (inactive)
Cc1ccc(NC(=O)N2c3ccccc3SC2c2ccco2)c(C)c1 (stereo not drawn)	0.24% (inactive)
O=C(C(=O)N1CCC(CNS(=O)(=O)Cc2ccccc2)CC1)c1cc2ccccc2o1	-10.9% (inactive)
Nc1ncnc2c1ncn2[C@@H]1O[C@H](C(=O)N[C@@H](CCc2ccccc2)C(=O)N2CCCN(Cc3cccs3)CC2)[C@@H](O)[C@H]1O	-0.42% (inactive)
CCN1CCN(CCNC(=O)c2ccc3c(c2)NC(=O)/C(=C\c2ccc(OC)c(OC)c2)S3)CC1	25.9% (active)
O=C1C(Cl)=C(Oc2ccccc2)C(=O)c2ccccc21	-0.42% (inactive)
COCCNc1nc(Nc2ccccc2Cl)c2sc(-c3ccccc3)cc2n1	13.4% (inactive)
CC[C@H](NC(=O)[C@H](Cc1ccccc1)NC(=O)[C@H]1O[C@@H](n2cnc3c(=O)[nH]c(N)nc32)[C@H](O)[C@@H]1O)c1ccccc1	3.49% (inactive)
O=C(NC1=CC(=O)c2ccccc2C1=O)c1ccccc1	26.4% (active)
COc1ccc(-c2cc(NC=O)c3ncc(-c4cccc(C(=O)N(C)C)c4)n3c2)c(OC)c1	-1.85% (inactive)
COc1ccc(CCNC(=O)c2ccc3c(c2)NC(=O)C(N2CCOCC2)S3)cc1OC (stereo not drawn)	-5.91% (inactive)

SMILES	inhibition
CC(=O)c1cccc(-c2cnc3c(NC=O)cc(-c4ccccc4Oc4ccccc4)cn23)c1	-4.36% (inactive)
C=CCN=C1NC(c2ccccc2)C(C(=O)OC)=C(C)N1Cc1ccc(C(F)(F)F)cc1 (stereo not drawn)	9.79% (inactive)
C=CC1=CCN(S(=O)(=O)C(C)(C)C)[C@@H]1CCO	-14.4% (inactive)
CCCCCCCCN1C(=O)[C@@H](CC(=O)NCc2ccc(C)o2)C[C@@]2(C(=O)OC)C1=C[C@H](C(C)(C)C)O[C@@H]2C	-18.4% (inactive)
COC(=O)C1=C(C(=O)OC)C2C=C(C(C)C)C1C(=O)C2(C)O (stereo not drawn)	-14.9% (inactive)
Nc1[nH]c(C(=O)c2ccccc2)c(-c2ccc(Cl)cc2Cl)c1C(=O)c1ccccc1	1.42% (inactive)
O=C(NS(=O)(=O)c1cccs1)[C@H]1O[C@@H](n2ccc(=O)[nH]c2=O)[C@H](O)[C@@H]1O	-0.42% (inactive)
CCn1c2ccccc2c2cc(NC(=O)COC(=O)c3cc(S(=O)(=O)N4CCCCC4)ccc3Cl)ccc21	0.3% (inactive)
COc1ccccc1-c1ccc([C@@H]2C[C@H]3[C@H](CON3C)CN2S(=O)(=O)c2cc(Cl)cc(Cl)c2)cc1	-15.3% (inactive)
COc1cccc(CC(=O)N2CCN(C(=O)C(=O)c3cccc(C(F)(F)F)c3)CC2)c1	3.01% (inactive)
O=S(=O)(c1cccs1)N1CCCc2nc(-c3ccc(Br)cc3)ccc21	0.45% (inactive)
C[C@@H]1ON(C)[C@H]2C[C@H]3c4cc(N5CCOCC5)ccc4CCN3C[C@@H]12	11.7% (inactive)
CSc1ccc(Oc2cccc3c2S(=O)(=O)N([C@H](C)c2ccccc2)C[C@@H](COCc2ccccc2)O3)cc1C	0.74% (inactive)
Nc1ncnc2c1ncn2C1OC(CO)CC1O (stereo not drawn)	3.34% (inactive)
COc1ccccc1Cc1c(-c2ccc(F)cc2)nc2ccc(C)cn12	-3.6% (inactive)
COC(=O)c1c(-c2ccc(OC)cc2)c2c(c3c4cc(OC)ccc4n(S(=O)(=O)c4ccc(F)cc4)c13)C(=O)N(C)C2	-0.62% (inactive)
COC(=O)C1=C(C)N(Cc2ccc(C(F)(F)F)cc2)C(=NCc2ccc(C(F)(F)F)cc2)NC1c1cccc(Cl)c1 (stereo not drawn)	1.4% (inactive)
C=CCN1C(=O)N(Cc2ccccc2)c2ccccc2S1(=O)=O	10.9% (inactive)
CN(CCO)c1ccc(/C=N/Nc2nncc3ccccc23)cc1	4.89% (inactive)
COc1ccc(/C=N/Nc2ncnc3sc4c(c23)CCCC4)cc1O	27.3% (active)
Cc1cccc(-n2ncc(Cl)c(Cl)c2=O)c1	24.7% (active)
CN(C)C(=O)c1ccc(NC(=O)c2ccccc2-c2ccccc2)cc1	6.53% (inactive)
Nc1ccn([C@@H]2O[C@H](C(=O)N[C@H]3CCCCNC3=O)[C@@H](O)[C@H]2O)c(=O)n1	-4.12% (inactive)
CCOC(=O)Cn1c2c(n(-c3ccc(F)cc3)c1=O)C=C(c1ccccc1)[C@@H](C)C(C(=O)N(C)C1CCCCC1)=C2	-1.25% (inactive)
COc1ccc(S(=O)(=O)Nc2ccc3c(c2)C(=O)N([C@H](C)CO)C[C@H](C)[C@@H](CN(C)C)OCCCC[C@H](C)O3)cc1	-2.07% (inactive)

SMILES	inhibition
CCCCOCC1CN(CCCC)S(=O)(=O)c2c(Oc3ccc(F)cc3)cccc2O1 (stereo not drawn)	-4.17% (inactive)
CCOc1cc(/C=N/NC(=O)c2ccncc2)cc(Br)c1O	-12.7% (inactive)
COC(=O)c1ccc(CN2C(=O)[C@]3(OCCC=C[C@H]3C)c3c(Br)cccc32)cc1	8.64% (inactive)
Cc1[nH]nc2c1C(c1ccc(Br)cc1)NC2=O (stereo not drawn)	13.4% (inactive)
COc1cccc(CNC(=O)[C@H]2CCCN2C(=O)[C@H]2CCCN2C(=O)C2CCCCC2)c1	-4.66% (inactive)
COC(=O)c1cc2c(c3c4cc(F)ccc4n(S(=O)(=O)c4ccccc4)c13)C(=O)N(Cc1ccccc1OC)C2	-0.6% (inactive)
COC(=O)Cc1nnn2c1[C@H](C)[C@@H](OC)c1cc(Br)ccc1-2	8.77% (inactive)
COC(=O)[C@]12C[C@H](CC(=O)NCc3ccc(C)o3)C(=O)N(CCC3=CCCCC3)C1=C[C@H](C(C)(C)C)O[C@@H]2C	-6.9% (inactive)
O=c1[nH]c(-c2ccccc2)cn1C1CCN(Cc2ccc(-c3nc4ccc(F)cc4nc3-c3ccccc3)cc2)CC1	6.64% (inactive)
CCOC(=O)c1ccc(NC(=O)c2c(N)n(C)c(=O)[nH]c2=O)cc1	10.2% (inactive)
COc1ccc(NC(=O)CSc2nnnn2-c2cccc(OC)c2)cc1	3.21% (inactive)
COC(=O)c1ccc(NC(=O)C(C)N2C(=O)c3ccccc3C2=O)cc1 (stereo not drawn)	2.27% (inactive)
Nc1[nH]c(C(=O)c2ccc(Br)cc2)c(-c2ccc3c(c2)OCO3)c1C(=O)NCCc1c[nH]c2ccccc12	9.33% (inactive)
COC(=O)c1sc(N2CCN(Cc3ccccc3)CC2)nc1N	6.27% (inactive)
O=C(O)c1cccnc1Sc1ncnc2sc3c(c12)CCC3	8.49% (inactive)
CC(=NNC(N)=O)c1ccc(Cl)c(-n2cccc2)c1	7.66% (inactive)
O=C(NCc1ccccc1)[C@H]1CCCN1C(=O)[C@@H]1CCCN1C(=O)c1ccc(Cl)cc1Cl	-1.03% (inactive)
Clc1cccc2c1C1CC2CCN1Cc1ccccc1 (stereo not drawn)	-8.11% (inactive)
C=CCC[C@@H](CCCCC)OC(=O)/C=C/[C@@H](O)[C@H](O)C[C@H](O)CC=C	26.7% (active)
Cc1ccc(C)c(CN2CCC(CNC(=O)C3CCCN(c4ncnc5c4nc4n5CCCCC4)C3)CC2)c1 (stereo not drawn)	-4.48% (inactive)
COC(=O)[C@]12C[C@H](CC(=O)NCc3ccccc3)C(=O)N(CCC3=CCCCC3)C1=C[C@H](C(C)(C)C)O[C@@H]2C	-6.37% (inactive)
COc1ccc(C(CNC(=O)c2cccc(NS(=O)(=O)c3ccc(C)c(F)c3)c2)N2CCCC2)cc1 (stereo not drawn)	-8.53% (inactive)
Cc1noc(C)c1NC(=O)Nc1ccc2c(c1)C(=O)N([C@H](C)CO)C[C@H](C)[C@H](CN(C)Cc1ccncc1)OCCCC[C@@H](C)O2	3.29% (inactive)
